Screens: PubChem BioAssay, The Scripps Research Institute Molecular Screening Center
Shown are actives, neighbours in structure and some others; about 3.4% of the full set was active somewhere.
FBW7 activator – FBW7 E3 ligase activators, primary screen, biochemical, AlphaScreen, human; AlphaScreen FBW7–phospho-cyclin E peptide binding, activator screen; normalized activity (activation), % at 26.1 µM; actives 0.13% (n = 650,000); AID 1259310, 2017; in the data active means normalized activity above about 1.9%;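 further: purified mutant Fbw7 with reduced substrate affinity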
MITF inh – MITF inhibitors, primary screen, biochemical, AlphaScreen, human. AlphaScreen MITF homodimerization, bead proximity signal. AID 1259374, 2018. Microphthalmia-associated transcription factor (Homo sapiens), O75030. actives 0.91% (n = 650,000). inhibition, % at 2.6 µM; in the data active means inhibition above about 50%;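 further: 0% = vehicle wells with protein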
GPR151 ag – activators of human GPR151, primary screen, cell-based, PathHunter beta-arrestin, luminescence; G-protein coupled receptor 151 (Homo sapiens), Q8TDV0; PathHunter beta-arrestin GPR151 cells; activation, % at 11.2 µM; actives 1% (n = 650,000); AID 1508602, 2020; in the data active means activation above about 4.9%;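 further: 0% = median of compound wells and 100% = cells with positive control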
Target sequence (Q8TDV0 whole entry, looked up): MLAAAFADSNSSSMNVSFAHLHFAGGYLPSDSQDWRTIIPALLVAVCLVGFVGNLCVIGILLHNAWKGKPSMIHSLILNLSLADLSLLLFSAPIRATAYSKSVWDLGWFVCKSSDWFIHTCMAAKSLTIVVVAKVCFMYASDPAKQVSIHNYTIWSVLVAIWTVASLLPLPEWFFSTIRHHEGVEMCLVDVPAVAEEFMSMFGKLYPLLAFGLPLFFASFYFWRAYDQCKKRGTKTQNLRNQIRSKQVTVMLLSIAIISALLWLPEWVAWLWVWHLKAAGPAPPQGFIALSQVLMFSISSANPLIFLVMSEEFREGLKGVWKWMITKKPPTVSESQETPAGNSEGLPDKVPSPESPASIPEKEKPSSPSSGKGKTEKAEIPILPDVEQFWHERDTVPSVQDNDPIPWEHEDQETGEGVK
TEAD-YAP inh – TEAD-YAP interaction inhibition, primary screen, TEAD-YAP interaction inhibitor project, luminescence, HEK-TIYL cells; TEAD-Gal4/YAP UAS-luciferase luminescence; inhibition, % at 9.12 µM; actives 1.4% (n = 640,000); AID 1259422, 2018; in the data active means inhibition above about 32%;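 further: 0% = median of test compound wells and 100% = reference inhibitor wells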
Active calls of the source: *; . = no result shown.

SMILES	FBW7 activator	MITF inh	GPR151 ag	TEAD-YAP inh
COc1cc(Nc2nc(NCCCN3CCCC3=O)nc3c2ncn3-c2ccsc2)cc(OC)c1OC	0	8	-2	14
C1=Nc2ccccc2SC(c2cccnc2)=C1	0	-4	-11	86*
CCc1ccc(S(=O)(=O)Nc2cccc(N3CCCS3(=O)=O)c2)cc1	0	15	1	33*
CC(C)(C)NS(=O)(=O)c1ccc(F)cc1	0	-5	1	-2
Cc1csc(NC(=O)c2cc3c(s2)CCC(C)C3)n1 (centres undefined)	0	-3	-6	74*
CC1(C)CC(=O)c2c(-c3ccc(O)cc3)n[nH]c2C1	0	11	0	-1
CN(CC(=O)N1CCN(c2ccccc2F)CC1)S(=O)(=O)c1ccc(F)cc1	1	19	-2	-41
CCOC(=O)C1CCN(C(=O)c2ccc(C)cc2Cl)CC1	0	-11	0	-7
CS(=O)(=O)c1cc(-c2ccnc(Nc3ccc(-n4cnc(-c5ccccn5)n4)cc3)n2)cc(N2CCOCC2)c1	0	-16	-2	89*
O=C(NCc1ccccc1)c1ccnc(NCc2ccc3c(c2)OCO3)c1	0	11	-1	1
COc1ccc(-c2csc(NC(=O)c3ccc(S(=O)(=O)N4CCOCC4)cc3)n2)c(OC)c1	0	-12	0	41*
Cc1cc(C)nc(SCc2nnc(SCC(=O)N3CCCCC3)o2)n1	0	2	0	-5
N#Cc1c(-c2ccccc2F)c(C#N)c2nc3ccccc3n2c1N	0	-15	0	42*
COc1ccc(OC)c(N=C(C)c2c(C)[nH]n(-c3nc4ccccc4s3)c2=O)c1	0	22	-10	10
CN1C(=O)CC(CC(=O)N2CCC(c3nc4ccccc4[nH]3)CC2)(c2ccccc2F)C1=O (centres undefined)	0	-4	1	-4
CCOC(CNC(=O)c1c[nH]c2ccc(S(=O)(=O)N(CC)c3ccc(F)cc3)cc2c1=O)OCC	0	-11	2	11
CCc1ccc(C2=CC(c3ccc(Cl)cc3)n3nnnc3N2)cc1 (centres undefined)	0	6	2	6
c1ccc(Cn2c(C3COc4ccccc4O3)nc3ncc(-c4ccncc4)cc32)cc1 (centres undefined)	0	-6	0	47*
C=CCOc1ccc(/C=C2\SC(=N)N(c3nccs3)C2=O)cc1OCC	0	-1	-1	36*
Cn1c(=O)c2c(ncn2Cc2ccc(C(C)(C)C)cc2)n(C)c1=O	1	17	1	57*
c1cnc(Nc2nc(NCc3nc4ccccc4[nH]3)c3ncn(-c4ccsc4)c3n2)nc1	50*	-18	-1	69*
Cc1ccc(-c2ccc3cnc(Nc4ccc(-n5cnc(N6CCOCC6)n5)cc4)nc3c2)cn1	2.3*	-1	0	0
O=C1/C(=C/c2ccncc2)CCC/C1=C\c1ccncc1	0	-2	0	59*
N/C(=N\S(=O)(=O)c1ccc([N+](=O)[O-])cc1)Nc1nc2ccccc2o1	0	-4	0	11
CC1=CC(=O)C=C(C)C1=NOC(=O)c1ccc(Cl)cc1	0	73*	0	8
SMILES	FBW7 activator	MITF inh	GPR151 ag	TEAD-YAP inh
O=C1CCCN1CCCNc1nc(NCCN2CCOCC2)c2ncn(-c3ccsc3)c2n1	0	16	0	43*
O=C(COc1ccc(Cl)cc1Cl)Nc1cccc(-c2cn3c(n2)SCC3)c1	0	8	0	69*
CC(C)Oc1ccc(C(=O)Nc2c3c(nn2C(C)(C)C)CSC3)cc1	0	2	-2	-5
O=C(Nc1ccc(S(=O)(=O)C(F)F)cc1)c1cc(F)c(F)c(F)c1F	0	8	0	37*
NS(=O)(=O)c1ccc(CCN2C(=O)CCC2CCNCCOc2ccc(F)cc2)cc1 (centres undefined)	0	-3	-1	0
CCCCC/C=C/C=C1/C=CC(=O)[C@@H]1C/C=C\CCCC(=O)O	.	26	1	.
COc1ccc2c(c1)CCCN2C(=O)c1cc(OC)c(OC)c(OC)c1	0	14	2	45*
CCCC(=O)NC(c1ccccc1)c1ccc2cccnc2c1O (centres undefined)	-2	50	-1	85*
COc1ccc(Cl)cc1N1C(=O)C2CCCN2C1c1ccccc1 (centres undefined)	1	6	1	2
O=C1NC(=O)N(c2ccccc2F)C(=O)/C1=C/c1ccc(I)o1	0	52*	0	5
N#CC(C#N)C(C#N)(C#N)C1CCCCC1=O (centres undefined)	-1	21	1	12
CC(=O)Nc1cc2nn(-c3ccccc3)nc2cc1C	0	-12	-7	50*
CCCC(=O)OCC1OC2OC(C)(C)OC2C2OC(C)(C)OC12 (centres undefined)	0	-10	4	-3
CCOc1ccc(S(=O)(=O)Nc2ccc3oc(C)c(C(=O)OCCOC)c3c2)cc1	0	3	-1	57*
C/C(=N\NC(=O)c1n[nH]c2c1CCC2)c1ccco1	0	4	0	52*
O=C1C2C3CCC(C3)C2C(=O)N1c1cccc(Cl)c1 (centres undefined)	0	11	-1	-5
CCOC(=O)c1c(NC(=O)C2C3C=CC(C3)C2C(=O)O)sc2c1CCC2 (centres undefined)	0	1	-1	19
O=C(Nc1ccc(Br)cc1F)NC1(C(F)(F)F)Oc2ccc(Cl)cc2O1 (centres undefined)	0	-1	-1	-3
N#Cc1cc(-c2ccnc(Nc3ccc(-n4cnc(-c5ccccn5)n4)cc3)n2)cc(N2CCCC(O)C2)c1 (centres undefined)	0	9	1	50*
COc1ccc(C(=O)N2CCN(c3cccc(C)c3C)CC2)cc1	0	6	1	1
O=C1c2ccccc2NC(c2cccc([N+](=O)[O-])c2)N1c1ccc(F)cc1 (centres undefined)	0	5	0	10
COc1ccc(C2SCCN2S(=O)(=O)c2ccc(NC(C)=O)cc2)cc1OC (centres undefined)	1.9*	14	-1	2
O=CNc1cccc2c1sc1nc[nH]c(=O)c12	0	8	2	53*
Nc1nccc(-c2ccc3nc(C4COc5ccc(C(=O)NCCc6ccccn6)cc5C4)[nH]c3c2)n1 (centres undefined)	9.0*	11	1	-6
